# Screening results (PubChem BioAssay)
# gsp antag – antagonizes gsp, the McCune-Albright syndrome mutation; gsp-mutant cells, cAMP HTRF, 30 min; Potency, µM (top dose mostly 76.9 µM), without a hit: at the highest dose activity change, negative = inhibition, usual class: inhibitors; 340,000 compounds, 0.4% hits; AID 624288; calls by dose curve; cell line not stated here;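 further: intracellular cAMP measured with PDE inhibitor Ro 20-1724 present during compound exposure; potency means the concentration at half of the fitted maximal effect; on the % scale 0 is the no-effect control and ±100 the full control effect; nearly all actives have a fitted effect of over 65% in size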
#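 HTRF cAMP measurement after 30 min RT detection following 30 min, 37C compound treatment alongside […] (added as 300 uM solution) in G418-selected cells seeded at 2000/well and grown 16–24 h.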
# gsp agonist – activates gsp, the McCune-Albright syndrome mutation; gsp mutant cells, cAMP HTRF, 30 min; Potency, µM (top dose mostly 76.9 µM), without a hit: at the top dose activation (cAMP increase), usual class: activators; 340,000 compounds, 0.13% hits; AID 624287; active means well fitted activation curve with a large enough effect; inconclusive means small, poorly fitted or top-dose-only effect, or another doubt; inactive means no such curve, though single readings can be large or run the other way; cell line not stated here;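 further: phosphodiesterase inhibitor Ro 20-1724 added with compounds to block cAMP breakdown; potency means the concentration at half of the fitted maximal effect; nearly all actives have a fitted effect of over 60% in size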
#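 Cells in DMEM/10% FBS with G418 were pretreated with compounds in DMSO plus […] (300 uM stock) for 30 min at 37C. cAMP was measured by HTRF (cAMP-d2 plus anti-cAMP antibody-K) after 30 min at room temperature.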
# RXFP1 antagonist – RXFP1 (human) relaxin receptor antagonism. activity change, negative = inhibition, % at 57.5 µM. HEK293-RXFP1, relaxin-stimulated cAMP HTRF, 30 min; active compounds read low. 350,000 compounds, 0.59% hits. AID 1259400;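 active means activity change of -60% or lower, but not beyond a set lower limit; inconclusive means change between -60% and -40%, or beyond the set limit; inactive means change above -40%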; further: on the % scale 0 is the no-effect control and ±100 the full control effect
# RXFP1 agonist – activates the human relaxin receptor RXFP1; Potency, µM (titrated, usually from 57.5 µM), inactives show top-dose activation, most hits filed as activators; Q9HBX9; HEK293T-RXFP1 cAMP TR-FRET, 30 min; response scale: percent of porcine relaxin response, buffer zero; 370,000 compounds, 0.3% hits; active means well fitted activation curve with a large enough effect; inconclusive means small, poorly fitted or top-dose-only effect; further: potency means the concentration at half of the fitted maximal effect; on the % scale 0 is the no-effect control and ±100 the full control effect; nearly all actives have a fitted effect of over 60% in size
#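 Agonist response is measured as cAMP accumulation in an RXFP1-transfected HEK293T line under PDE4 inhibition. Values are scaled between buffer-only and 29 nM porcine relaxin, and EC50s come from standard Hill equation fits.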
# * = called active by the depositor; ? = inconclusive; nt = no result shown; [ ] = dose if it differs, or a comment. Compounds with a hit are over-represented: about 0.9% of the library has one in this group of screens.
SMILES,gsp antag,gsp agonist,RXFP1 antagonist,RXFP1 agonist
CCc1cccc(C)c1NC(=O)c1cc(S(=O)(=O)NCc2ccccc2Cl)ccc1F,nt,nt,-14.0,0.5%
O=C1CCSC2(C(=O)N(Cc3ccc(F)cc3)c3ccccc32)N1c1cccc(F)c1 (configuration not stated),nt,nt,?,-1.1%
CC(=O)c1cc2ccccc2s1,nt,nt,14.1,nt
O=C(Nc1ccccc1C(=O)O)c1ccc(NC(=O)c2ccc(Br)o2)cc1,35.5µM*,22.3%,-36.6,-2.4%
Cc1cccc2[nH]c3c(N4CCC5(CC4)OCCO5)ncnc3c12,-20.2%,-17.0%,-7.5,-0.8%
CCc1cc(/C(Cc2ccccn2)=N\O)c(O)cc1O,35.5µM*,12.5%,-0.4,-1.8%
O=C(OCC(=O)c1ccc[nH]1)c1ccc(Cl)c(Cl)c1,8.6%,12.2%,-87.1*,nt
Cc1ccc(CCNC(=O)c2c3c(nc4ccccc24)C(=O)N(C2CCCCC2)C3)cc1,nt,nt,-71.6*,2.1%
Cc1ccc(C(=O)C(=O)O)cc1C,nt,nt,-8.4,nt
Cc1nn(C)c(C)c1N1C(=O)c2cccc3c(Br)ccc(c23)C1=O,1.7%,12.6µM*,5.4,21.5%
CN1CCN(c2ccccc2NC(=O)c2ccc(-c3ccccc3)cc2)CC1,50.1µM*,12.4%,-15.4,0.4%
CC(=O)c1sc(C(C)(C)C)cc1NC(=O)/C=C/C(=O)O,-14.9%,1.7%,6.0,0.7%
Cc1ccc(/C=C/c2onc(C)c2S(=O)(=O)N2CCC(C(=O)N3CCN(c4cccc(C)c4)C(C)C3)CC2)cc1 (configuration not stated),nt,nt,nt,-0.5%
COc1ccc(OC)c(NC(=O)c2cccc(N3C(=O)C4C5C=CC(C6CC56)C4C3=O)c2)c1 (configuration not stated),28.2µM*,-47.7%,-9.9,1.7%
COc1ccc(CCNC(=O)C2COc3ccccc3C2)cc1OC (configuration not stated),nt,nt,-6.2,-1.0%
CC[C@]12C(=O)N(C)C[C@H]([C@@H]3C(=O)N(Cc4ccccc4)C(=O)[C@@H]31)N2C(=O)c1ccc(C(F)(F)F)cc1,-1.3%,nt,nt,nt
CCC1(C)Cc2c(sc3nc(SC)[nH]c(=S)c23)CO1 (configuration not stated),-5.8%,?,8.0,25.1µM*
N#C/C(=C\c1ccccc1)C(=O)NCc1ccc(F)cc1,6.5%,7.3%,-65.1*,1.1%
CCN(CC)S(=O)(=O)c1cccc(N=Nc2c(O)c3ccccc3oc2=O)c1,3.3%,?,-2.8,15.8µM*
COC(=O)c1sccc1NC(=O)CN(C)NS(=O)(=O)c1ccc(Cl)cc1,8.4%,-7.6%,15.7,0.1%
COc1cc(CN2CCc3nc(N4CCN(c5ncccn5)CC4)ncc3C2)cc(OC)c1OC,nt,nt,-28.6,-1.6%
COc1ccc(NC(=O)C/C(C)=N/NC(=O)c2ccco2)c([N+](=O)[O-])c1,3.4%,?,-66.2*,3.0%
O=C(NCC(c1ccco1)N1CCc2ccccc21)C(=O)Nc1ccccc1F (configuration not stated),1.3%,-55.1%,-24.8,2.7%
O=C(Nc1ccc2nc(SCC(=O)N3CCOCC3)sc2c1)c1cccc(Cl)c1,nt,nt,-82.1*,2.7%
COCCn1cc(-c2csc(N)n2)c2ccccc21,0.6%,-31.6%,0.5,-0.6%
SMILES,gsp antag,gsp agonist,RXFP1 antagonist,RXFP1 agonist
Clc1cccc(-c2ccc3ncnc(NCc4ccc5c(c4)OCO5)c3c2)c1,nt,nt,nt,0.1%
CCOc1ccc(NC(=O)Nc2ccc3c(c2)N(C)C(=O)CS3)cc1,-21.1%,-40.8%,nt,-1.7%
COC(=O)c1sccc1NC(=O)CN(C)NS(=O)(=O)c1ccc(F)cc1,50.1µM*,-1.1%,19.7,1.7%
O=C/C=C/c1c(-c2ccccc2)cc2oc3ccccc3cc1-2,-7.1%,15.9%,-90.5*,2.1%
CCOC(=O)NC(=O)/C(C#N)=N/Nc1ccc(F)cc1,25.1µM*,19.6%,5.3,0.3%
Cc1ccc(C(=O)Nc2ccccc2C(=O)O)cc1S(=O)(=O)N1CCCCCC1,nt,nt,-102.4*,-0.2%
N#Cc1c(Cl)nsc1NC(=O)c1ccccc1,31.6µM*,36.3%,-7.6,1.9%
Nc1nonc1-n1nnc(C(=O)N/N=C/c2ccc(Br)cc2)c1-c1ccc2c(c1)OCO2,?,18.2%,?,0.2%
